According to PubChem BioAssay (NCATS):
Results filed as inconclusive are left out. Calls of active or inactive are those of the source. The call rests on the fitted dose curve; in most records, active means well fitted curve in the direction sought with a large enough effect; inconclusive means small, poorly fitted or top-dose-only effect, or another doubt; inactive means no such curve, though single readings can be large; an effect the other way counts as inactive or inconclusive.

assay: qHTS for Hypoxia signaling pathway (HIF-1) antagonists against the NCATS CANVASS Library (AID 1347374); conditions: HRE-bla ME-180 cells, HIF-1 beta-lactamase reporter, CoCl2; series mostly up to 38.3 µM; activity change, negative = inhibition: at the top concentration; further: nearly all actives have a fitted effect of over 60% in size; further: potency means the concentration at half of the fitted maximal effect;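 on activity change, negative = inhibition: HRE-bla ME-180 cells stimulated with cobalt chloride to stabilize HIF-1alpha; on the % scale 0 is the no-effect control and ±100 the full control effect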
Procedure, shortened: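 HRE-bla ME-180 cells (2,000/well, 0.5% dialyzed FBS) were pre-incubated 5 h, then given an 11-point compound series plus CoCl2 (60 uM solution as added) for 17 h at 37C. CCF4 β-lactamase read (ex 405, em 460/530 nm) after 2 h at RT.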

Row | Structure (SMILES) | activity change, negative = inhibition | Potency
1 | CC1=CC2CC[C@@H]3[C@@H](C)C[C@H](C)[C@@H](C1)N23 (some centres undefined) | -2.94% (inactive) | –
2 | CCN1C[C@]2(C)CC[C@@H](O)[C@]34C1[C@H](C[C@H]23)C12CCC(CC14)[C@](O)(CO)[C@H]2O (some centres undefined) | 2.54% (inactive) | –
3 | CO[C@@H](/C=C/CC/C=C/C(=O)O)[C@@H](O)[C@H](C)[C@@H](O)/C(C)=C/[C@H](C)C(=O)CCCC1CC(=O)NC(=O)C1 | 3.35% (inactive) | –
4 | CCCC[C@@H]1CC[C@H]2CCCC(CCC)N12 (some centres undefined) | 2.25% (inactive) | –
5 | C[C@]12CC(O)C3[C@@H](CCC4C[C@@H](O)CC[C@@]43CO)[C@@]1(O)CCC2C1=CC(=O)OC1 (some centres undefined) | -0.374% (inactive) | –
6 | CO[C@@H](/C=C/CC/C=C/C(=O)O)[C@@H](O)[C@H](C)/C=C(\C)[C@@H](O)[C@H](C)C(=O)CCCC1CC(=O)NC(=O)C1 | 2.33% (inactive) | –
7 | O=C(c1ccccc1O)c1[nH]c(Cl)c(Cl)c1-n1c(C(=O)c2ccccc2O)cc(Cl)c1Cl | – | 1.18 µM (active)
8 | CC[C@@H]1CN2CC[C@@]3(O)C(=Nc4cccc(OC)c43)[C@@H]2C[C@@H]1/C(=C\OC)C(=O)OC | -8.31% (inactive) | –
9 | CNCCc1ccccc1 | 1.22% (inactive) | –
10 | CCCCC[C@@H]1OC(=O)[C@@H](C)N(C)C(=O)[C@H](CCCCC)OC(=O)C(C)N(C)C(=O)[C@H](CCCCC)OC(=O)[C@@H](C)N(C)C(=O)[C@H](CCCCC)OC(=O)C(C)N(C)C1=O (some centres undefined) | – | 11.8 µM (active)
11 | CO[C@H](c1ccccc1)[C@H]1NC(=O)C(C)NC(=O)C(C[C@@H](C)CO)N(C)C(=O)[C@@H](C(O)c2cn(C(C)(C)C3CO3)c3ccccc23)NC(=O)C(C(C)C=C(C)C)NC(=O)C(CC(C)C)N(C)C(=O)C(C(C)C)NC1=O (some centres undefined) | -0.0936% [at 22.9 µM] (inactive) | –
12 | CCN1C[C@]2(C)CC[C@H](O)[C@]34C1C(C[C@H]23)[C@@]12CC[C@H](CC14)[C@](O)(COC(=O)c1ccc(OC)c(OC)c1)[C@H]2O (some centres undefined) | 12.9% (inactive) | –
13 | CCC(=O)CCCCC[C@@H]1NC(=O)[C@H]2CCCCN2C(=O)[C@H]([C@@H](C)CC)NC(=O)[C@H](Cc2cn(OC)c3ccccc23)NC1=O | -64.9% (inactive) | –

assay: qHTS for Hypoxia signaling pathway (HIF-1) agonists against the NCATS CANVASS Library (AID 1347375); conditions: HRE-bla ME-180 cells, HIF-1 beta-lactamase reporter, 17 h; series mostly up to 38.3 µM; activation: at the top concentration; further: potency means the concentration at half of the fitted maximal effect; on activation: 0% is about no effect
Procedure, shortened: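 HRE-bla ME-180 cells (beta-lactamase reporter under hypoxia responsive element) in 0.5% dialyzed FBS medium, 5 h at 37C, then compound 17 h, 11-point qHTS series. CCF4-AM FRET substrate 2 h RT; 460/530 nm emission read.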

Row | Structure (SMILES) | activation | Potency
14 | CC1=CC2CC[C@@H]3[C@@H](C)C[C@H](C)[C@@H](C1)N23 (some centres undefined) | 4.7% (inactive) | –
15 | CC=C1CN(C=O)[C@H]2C[C@@H]1[C@@H](C(=O)OC)[C@@]13CCOC21Nc1ccccc13 (some centres undefined) | -0.981% (inactive) | –
16 | C[C@@H]1CC[C@@H](c2ccoc2)N2C[C@@]3(CC[C@@H]12)CS[C@@]1(CC[C@H]2[C@H](C)CC[C@@H](c4ccoc4)N2[C@@H]1O)C3 | – | 8.38 µM (active)
17 | CCN1C[C@]2(C)CC[C@@H](O)[C@]34C1[C@H](C[C@H]23)C12CCC(CC14)[C@](O)(CO)[C@H]2O (some centres undefined) | 0.688% (inactive) | –
18 | CO[C@@H](/C=C/CC/C=C/C(=O)O)[C@@H](O)[C@H](C)[C@@H](O)/C(C)=C/[C@H](C)C(=O)CCCC1CC(=O)NC(=O)C1 | 4.51% (inactive) | –
19 | CCCC[C@@H]1CC[C@H]2CCCC(CCC)N12 (some centres undefined) | 4.6% (inactive) | –
20 | C[C@]12CC(O)C3[C@@H](CCC4C[C@@H](O)CC[C@@]43CO)[C@@]1(O)CCC2C1=CC(=O)OC1 (some centres undefined) | -1.23% (inactive) | –
21 | CO[C@@H](/C=C/CC/C=C/C(=O)O)[C@@H](O)[C@H](C)/C=C(\C)[C@@H](O)[C@H](C)C(=O)CCCC1CC(=O)NC(=O)C1 | 1.49% (inactive) | –
22 | CC[C@@H]1CN2CC[C@@]3(O)C(=Nc4cccc(OC)c43)[C@@H]2C[C@@H]1/C(=C\OC)C(=O)OC | 2.09% (inactive) | –
23 | CNCCc1ccccc1 | -1.59% (inactive) | –
24 | CCCCC[C@@H]1OC(=O)[C@@H](C)N(C)C(=O)[C@H](CCCCC)OC(=O)C(C)N(C)C(=O)[C@H](CCCCC)OC(=O)[C@@H](C)N(C)C(=O)[C@H](CCCCC)OC(=O)C(C)N(C)C1=O (some centres undefined) | 2.05% (inactive) | –
25 | CO[C@H](c1ccccc1)[C@H]1NC(=O)C(C)NC(=O)C(C[C@@H](C)CO)N(C)C(=O)[C@@H](C(O)c2cn(C(C)(C)C3CO3)c3ccccc23)NC(=O)C(C(C)C=C(C)C)NC(=O)C(CC(C)C)N(C)C(=O)C(C(C)C)NC1=O (some centres undefined) | -3.65% [at 22.9 µM] (inactive) | –
26 | CCN1C[C@]2(C)CC[C@H](O)[C@]34C1C(C[C@H]23)[C@@]12CC[C@H](CC14)[C@](O)(COC(=O)c1ccc(OC)c(OC)c1)[C@H]2O (some centres undefined) | 1.74% (inactive) | –
27 | CCC(=O)CCCCC[C@@H]1NC(=O)[C@H]2CCCCN2C(=O)[C@H]([C@@H](C)CC)NC(=O)[C@H](Cc2cn(OC)c3ccccc23)NC1=O | -4.33% (inactive) | –

assay: 10-beta competent E. coli microbial cell viability qHTS against the NCATS CANVASS Library (AID 1347376); further: 0% is about no effect; conditions: E. coli 10-beta viability, BacTiter-Glo ATP luminescence, overnight; series mostly up to 46.1 µM; activity change, negative = cytotoxic: at the top concentration
Procedure, shortened: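 10-beta competent E. coli (0.9 OD culture diluted to 0.2 OD) exposed to compounds in an 11-point qHTS series, incubated overnight at 37C, 5% CO2. Viability read as ATP by BacTiter-Glo luminescence after 20 min at room temperature.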

Row | Structure (SMILES) | activity change, negative = cytotoxic
28 | CC1=CC2CC[C@@H]3[C@@H](C)C[C@H](C)[C@@H](C1)N23 (some centres undefined) | -6.6% (inactive)
29 | CC=C1CN(C=O)[C@H]2C[C@@H]1[C@@H](C(=O)OC)[C@@]13CCOC21Nc1ccccc13 (some centres undefined) | -16.2% (inactive)
30 | C[C@@H]1CC[C@@H](c2ccoc2)N2C[C@@]3(CC[C@@H]12)CS[C@@]1(CC[C@H]2[C@H](C)CC[C@@H](c4ccoc4)N2[C@@H]1O)C3 | 6.82% (inactive)
31 | CCN1C[C@]2(C)CC[C@@H](O)[C@]34C1[C@H](C[C@H]23)C12CCC(CC14)[C@](O)(CO)[C@H]2O (some centres undefined) | -20.5% (inactive)
32 | CO[C@@H](/C=C/CC/C=C/C(=O)O)[C@@H](O)[C@H](C)[C@@H](O)/C(C)=C/[C@H](C)C(=O)CCCC1CC(=O)NC(=O)C1 | 14.8% (inactive)
33 | CCCC[C@@H]1CC[C@H]2CCCC(CCC)N12 (some centres undefined) | -9.27% (inactive)
34 | C[C@]12CC(O)C3[C@@H](CCC4C[C@@H](O)CC[C@@]43CO)[C@@]1(O)CCC2C1=CC(=O)OC1 (some centres undefined) | -11.2% (inactive)
35 | CO[C@@H](/C=C/CC/C=C/C(=O)O)[C@@H](O)[C@H](C)/C=C(\C)[C@@H](O)[C@H](C)C(=O)CCCC1CC(=O)NC(=O)C1 | 7.64% (inactive)
36 | O=C(c1ccccc1O)c1[nH]c(Cl)c(Cl)c1-n1c(C(=O)c2ccccc2O)cc(Cl)c1Cl | -9.46% (inactive)
37 | CC[C@@H]1CN2CC[C@@]3(O)C(=Nc4cccc(OC)c43)[C@@H]2C[C@@H]1/C(=C\OC)C(=O)OC | -0.67% (inactive)
38 | c1ccc2c3c([nH]c2c1)CNCC3 | -5.24% (inactive)
39 | CNCCc1ccccc1 | -0.742% (inactive)
40 | CCCCC[C@@H]1OC(=O)[C@@H](C)N(C)C(=O)[C@H](CCCCC)OC(=O)C(C)N(C)C(=O)[C@H](CCCCC)OC(=O)[C@@H](C)N(C)C(=O)[C@H](CCCCC)OC(=O)C(C)N(C)C1=O (some centres undefined) | 14.3% (inactive)
41 | CO[C@H](c1ccccc1)[C@H]1NC(=O)C(C)NC(=O)C(C[C@@H](C)CO)N(C)C(=O)[C@@H](C(O)c2cn(C(C)(C)C3CO3)c3ccccc23)NC(=O)C(C(C)C=C(C)C)NC(=O)C(CC(C)C)N(C)C(=O)C(C(C)C)NC1=O (some centres undefined) | -3.09% [at 27.5 µM] (inactive)
42 | CC1=CC(=O)C2=C(C)C[C@H](O)[C@@H]3[C@H](OC(=O)[C@@H]3C)[C@@H]12 | -6.42% (inactive)
43 | CCN1C[C@]2(C)CC[C@H](O)[C@]34C1C(C[C@H]23)[C@@]12CC[C@H](CC14)[C@](O)(COC(=O)c1ccc(OC)c(OC)c1)[C@H]2O (some centres undefined) | -5.93% (inactive)
44 | CCC(=O)CCCCC[C@@H]1NC(=O)[C@H]2CCCCN2C(=O)[C@H]([C@@H](C)CC)NC(=O)[C@H](Cc2cn(OC)c3ccccc23)NC1=O | -13.9% (inactive)
